The inhibition is the drop in the measured response relative to a control, in per cent.

Ten compounds from PubChem BioAssay can be followed below.

Several values for one entry are separate records, joined by “and”; a condition that tells them apart may be missing. Equal entries are not always repeated. Activity calls are given as the source filed them.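 Rule for the calls, unless noted: active = inhibition at or above 50% relative to wild type and mutant plate controls; inactive = inhibition below 50%.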

The nature of assay [1]: inhibitors of TNFa-induced NFkB p65 translocation, primary screen, imaging, HUVEC, MLSMR starter and 10KST1 sets (AID 438;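 active = inhibition above 20% together with a positive visual image hit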;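 note: compound added about 3h40 before a 20 min TNFalpha stimulation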;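 for inhibition: signal is the nuclear over cytoplasmic p65 intensity ratio per well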). To be noted: HUVEC TNFa-induced p65 nuclear translocation; cell count: measured here: nuclei count (cytotoxicity indicator), at 2.08 µM; inhibition: at 2 µM, stronger effect = higher value, 0% TNFa-plus-vehicle, 100% no-TNFa wells.
A short description of assay [2]: inhibitors of mutant huntingtin aggregation, primary screen, imaging, exon1htt(103Q)mCFP cells, high-content imaging (AID 483;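 active = visual image review flags a hit and inhibition of aggregation exceeds 20%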;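 note: compound exposure lasted 3 days before fixation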;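 for nuclei count: percent of the per-plate median nuclei count of sample wells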). To be noted: exon1htt(103Q)mCFP cell line, aggregate imaging, at 2 µM; inhibition of aggregation: stronger effect = higher value; nuclei count: measured here: cell count, toxicity.
Assay [3] can be described thus: inhibitors of E-selectin induction by TNFa, primary screen, imaging, HUVEC, immunofluorescence, MLSMR starter and 10KST1 sets (AID 487;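 active = visually confirmed hit in the image check and inhibition above 20%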;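 for inhibition: signal is fraction of cell area covered by stained E-selectin grains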;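 for nuclei count: 100% = median nuclei count of all wells on the same plate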). To be noted: HUVEC TNFalpha-induced E-selectin immunofluorescence imaging, at 2 µM; inhibition: stronger effect = higher value; nuclei count: measured here: cell number, toxicity.
The nature of assay [4]: DUSP6 inhibitors restoring Erk phosphorylation by chemical complementation, primary imaging in DUSP6-transfected HeLa (AID 609;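 active = compounds giving at least 50% inhibition in the cell-based MKP-3 phosphatase rescue imaging test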;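 for inhibition: phospho-Erk level distribution per well compared with pooled transfected vehicle control wells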). To be noted: HeLa MKP-3 transfected, phospho-Erk imaging KS statistic, at 10 µM, cells stimulated with TPA for 15 min.
The target in assay [5] is Dual specificity protein phosphatase 6 (Homo sapiens) (UniProt Q16828). The description is as above. To be noted: HeLa MKP-3 transfected, phospho-Erk imaging KS statistic; at 10 µM; stronger effect = higher value; cells stimulated with TPA for 15 min.
Chain of Dual specificity protein phosphatase 6 (Homo sapiens) (Q16828 whole entry, looked up): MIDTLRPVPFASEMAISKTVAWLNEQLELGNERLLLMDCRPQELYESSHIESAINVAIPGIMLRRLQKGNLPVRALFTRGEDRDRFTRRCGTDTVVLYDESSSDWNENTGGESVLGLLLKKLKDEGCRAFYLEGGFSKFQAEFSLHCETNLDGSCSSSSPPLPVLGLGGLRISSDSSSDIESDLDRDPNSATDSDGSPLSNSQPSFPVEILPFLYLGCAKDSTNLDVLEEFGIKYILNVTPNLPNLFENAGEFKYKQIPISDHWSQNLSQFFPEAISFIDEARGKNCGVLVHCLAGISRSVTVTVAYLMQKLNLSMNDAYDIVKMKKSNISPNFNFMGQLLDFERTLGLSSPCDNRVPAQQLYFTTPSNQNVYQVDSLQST
The target of assay [6] is Voltage-gated potassium channel subunit beta-2 (Rattus norvegicus) (UniProt P62483). Put plainly: KvBeta enzyme negative modulators, primary screen, biochemical, NADPH fluorescence (AID 622;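 active = fluorescence slope higher than the sample average by over 3 SD, cut at about -0.22 in these data, passing the limit was not always enough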;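 note: slope of raw intensity against log time taken from 70 to 1610 s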). To be noted: recombinant KvBeta, 4-cyanobenzaldehyde reduction, at 10 µM, stronger effect = higher value.
Chain of Voltage-gated potassium channel subunit beta-2 (Rattus norvegicus) (P62483 whole entry, looked up): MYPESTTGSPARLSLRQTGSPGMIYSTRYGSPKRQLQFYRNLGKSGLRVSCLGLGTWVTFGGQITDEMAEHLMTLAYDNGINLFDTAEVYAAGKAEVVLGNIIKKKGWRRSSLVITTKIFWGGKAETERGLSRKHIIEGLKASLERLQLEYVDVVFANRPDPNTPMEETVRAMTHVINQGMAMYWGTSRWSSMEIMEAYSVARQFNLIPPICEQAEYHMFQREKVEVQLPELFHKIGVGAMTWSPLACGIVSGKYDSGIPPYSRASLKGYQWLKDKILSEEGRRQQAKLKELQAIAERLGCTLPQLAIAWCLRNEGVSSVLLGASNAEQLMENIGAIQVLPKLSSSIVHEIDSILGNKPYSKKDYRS
The target is the same in assay [7]. As to the kind of experiment: KvBeta positive modulators, primary screen, biochemical, NADPH fluorescence (AID 623;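 active = NADPH fluorescence slope more negative than the mean of all samples by about 3 SD, 99.7% confidence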;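 note: fluorescence intensity change per second fitted from 20 to 320 s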). The conditions noted are these: Recombinant KvBeta, NADPH fluorescence decrease slope, 10 min; at 10 µM; stronger effect = lower value.
Assay [8] addresses Alpha-2C adrenergic receptor (Homo sapiens) (UniProt P18825). Put plainly: modulators of alpha2C/GIRK thallium flux, primary screen, cell-based, HEK293 alpha2C/GIRK1/2 (AID 624;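 active = fluorescence slope after compound addition differing from the mean of all screened samples at 99.7% confidence, in either direction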;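 note: slope of fluorescence ratio to pre-addition baseline per second over 15 to 24 s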). The conditions noted are these: thallium flux BTC fluorescence, at 10 µM, actives lie on both sides.
Assay [9] can be described thus: inhibitors of larval lipid processing in zebrafish, primary screen, whole organism, PED6 fluorescence, gall bladder and intestine (AID 686;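 active = a full or partial loss of lipid-probe fluorescence in the fish gall bladder, intestine or both, judged by eye; inactive = no fluorescence loss, or compound toxic to the fish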;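 note: larvae 5 to 7 days old with five fish per well; signal comes from phospholipase A2 cleavage of quenched PED6 carried via bile; overnight exposure to compound and PED6 before scoring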). The conditions noted are these: Zebrafish larvae PED6 lipid processing, fluorescence scoring; screened at 20 µM (by protocol).
Assay [10] can be described thus: inhibitors of Chlamydomonas gravitaxis, primary screen, whole organism, Chlamydomonas reinhardtii, WT vs cilia-less mutant, absorbance, 96-well (AID 463189).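 Note: 0% = wild type cc124 cells in DMSO and 100% = ciliumless bld1 mutant cells.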 The conditions noted are these: OD600 absorbance, 2 days, at 10 µM, stronger effect = higher value.
Assay [11] is described as follows: inhibitors of Sendai virus-induced IRF3 signaling, primary screen, TLR/RLR signaling modifier project, cell-based, Sendai virus stimulus, luciferase, 10K MLSCN set (AID 602276;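 active = inhibition at or above 50% at 10 µM; inactive = inhibition below 50%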;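 note: firefly luciferase from ISG56 promoter only with Renilla not read in this screen; 0% = Sendai virus plus DMSO and 100% = medium plus DMSO without virus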). To be noted: HEK293 RL24 IRF3 luciferase reporter, at 10 µM, stronger effect = higher value.
The nature of assay [12]: inhibitors of poly I:C-induced TLR3 signaling, primary screen, cell-based, poly I:C stimulus, luciferase, 10K MLSCN set (AID 602277;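 active = inhibition of the reporter signal at or above 50%; inactive = inhibition below 50%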). To be noted: HEK293-TLR3 RL24 IRF3 luciferase reporter, at 10 µM, stronger effect = higher value.
Where [13] appears, read: measured here: cell density z-score.
[14] abbreviates: measured here: nuclear c-Myc green intensity z-score.
[15] abbreviates: measured here: nuclear pErk red intensity z-score, stronger effect = higher value.

Chain of Alpha-2C adrenergic receptor (Homo sapiens) (P18825 whole entry, looked up): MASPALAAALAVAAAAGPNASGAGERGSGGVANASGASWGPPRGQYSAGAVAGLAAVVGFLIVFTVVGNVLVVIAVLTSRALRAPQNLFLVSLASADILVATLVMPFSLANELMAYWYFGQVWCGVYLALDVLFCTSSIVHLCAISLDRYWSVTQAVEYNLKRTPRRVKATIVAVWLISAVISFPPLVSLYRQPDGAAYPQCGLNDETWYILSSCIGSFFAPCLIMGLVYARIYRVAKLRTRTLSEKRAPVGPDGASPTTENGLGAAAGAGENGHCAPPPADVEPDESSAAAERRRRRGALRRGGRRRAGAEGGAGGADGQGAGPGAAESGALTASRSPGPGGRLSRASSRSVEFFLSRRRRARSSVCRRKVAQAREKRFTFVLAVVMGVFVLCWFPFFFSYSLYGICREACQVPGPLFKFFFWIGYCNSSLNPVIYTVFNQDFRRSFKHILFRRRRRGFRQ

Regarding `Cc1[nH]nc2c1C(CCc1ccccc1)C(C#N)=C(N)O2` (stereo not given), the cell count in assay [1] is 561. Moreover, the inhibition in assay [1] was -10% (inactive); in assay [3], -14.6% (inactive); in assay [5] it was -9.7% (inactive); in assay [10], 2.48% (inactive); in [11], -8.58% (inactive); in assay [12], 2.77% (inactive). In assay [2], the inhibition of aggregation is -13.6% (inactive). The nuclei count was 111% in [2] and 115% in assay [3]. Besides, the z-score in assay [4] (setting [13]) was -1.62; in [4] (setting [14]), -1.48; in assay [4] (setting [15]), 1.34. Further, the fluorescence slope in assay [6] is -0.498 (inactive). In addition, the NADPH fluorescence slope in assay [7] was -3.1e-05 (inactive). Moreover, in [8], the slope was 0.00364 (inactive). Also, the compound was called inactive in assay [9].
Turning to `CCOc1nc(SCCOc2ccccc2)nc(N(C)C)n1`, in assay [1], the cell count turned out to be 397. Also, the inhibition in [1] is -7.1% (inactive); in [3] it was -68.5% (inactive); in assay [5], 22.8% (inactive); in assay [10], 28.4% (inactive); in assay [11] it was 0.0705% (inactive); in [12], -11.2% (inactive). The inhibition of aggregation in assay [2] was 4.3% (inactive). Also, the nuclei count in [2] stood at 54%; in assay [3] it was 113%. Also, the z-score in assay [4] (setting [13]) was 0.798; in assay [4] (setting [14]) it was -0.437; in assay [4] (setting [15]), -0.913. Besides, the fluorescence slope in [6] is -0.395 (inactive). The NADPH fluorescence slope in [7] was 1.4e-05 (inactive). The slope in [8] was 0.00398 (inactive). Also, in assay [9], the compound was classed as inactive.
As to `NS(=O)(=O)c1cc2c(cc1Cl)NC(C(Cl)Cl)NS2(=O)=O` (stereo not given), the cell count in assay [1] turned out to be 646. The inhibition in [1] was -8.4% (inactive); in assay [3] it was -57% (inactive); in assay [5], -4.44% (inactive); in assay [10] it was 3.47% (inactive); in [11], 13.9% (inactive); in assay [12] it was 35.5% (inactive). Further, in [2], the inhibition of aggregation was 4.9% (inactive). The nuclei count in [2] was 109%; in assay [3], 134%. The z-score in assay [4] (setting [13]) is -1.31; in [4] (setting [14]), -0.533; in [4] (setting [15]), 1.7. Moreover, the fluorescence slope in assay [6] was -0.512 (inactive). In [7], the NADPH fluorescence slope was -2e-05 (inactive). In addition, the slope in assay [8] is 0.00475 (inactive). Also, the call in assay [9] was inactive.
Regarding `CCCCCC#CCC#CCC#CCC#CCCCC(=O)O`, the cell count in assay [1] worked out at 542. Also, the inhibition in assay [1] is -10.5% (inactive); in assay [3], -39.3% (inactive); in assay [5] it was -0.493% (inactive); in assay [10], 2.88% (inactive); in [11], 11% (inactive); in assay [12], 33.2% (inactive). The inhibition of aggregation in assay [2] was -23.3% (inactive). In addition, the figures for the nuclei count in assay [2] and in [3] were 92.5% and 127%, respectively. Further, the z-score is -0.772 in assay [4] (setting [13]), 0.757 in assay [4] (setting [14]) and 0.0999 in assay [4] (setting [15]). In addition, the fluorescence slope in assay [6] is -0.461 (inactive). In addition, the NADPH fluorescence slope in assay [7] is -0.000212 (active). Moreover, in [8], the slope was 0.00468 (inactive). Besides, the result in [9] was inactive.
`CCOC(=O)C1CCN(c2nc3ccccc3nc2C(C#N)C(=O)OCCOC)CC1` (stereo not given): the cell count in assay [1] is 436. In addition, the inhibition in assay [1] was -5.7% (inactive); in [3] it was -67.9% (inactive); in assay [5], -11.5% (inactive); in assay [10], -22.9% (inactive); in [11], 13.3% (inactive); in assay [12] it was 3.22% (inactive). Further, the inhibition of aggregation in assay [2] was 12.8% (inactive). The nuclei count was found to be 81% in assay [2] and 120% in assay [3]. For the same compound, the results for the z-score in [4] (setting [13]), in [4] (setting [14]) and in assay [4] (setting [15]) were 0.586, 0.396 and 0.0352, respectively. Moreover, the fluorescence slope in assay [6] is -0.529 (inactive). Also, the NADPH fluorescence slope in [7] was 2.1e-06 (inactive). Also, in assay [8], the slope was 0.00561 (inactive). Moreover, in assay [9], the compound was called inactive.
With `NS(=O)(=O)c1cc2c(cc1Cl)NC=NS2(=O)=O`, the cell count in assay [1] turned out to be 531. For the same compound, the inhibition was -6.4% (inactive) in assay [1]; 13.8% (inactive) in assay [3]; 23.2% (inactive) in [5]; 11.8% (inactive) and 7.71% (inactive) in [10]; -14.2% (inactive) in assay [11]; -10.5% (inactive) in assay [12]. In addition, the inhibition of aggregation in assay [2] was -4.4% (inactive). Further, the nuclei count was 92.2% in assay [2] and 108% in [3]. The values for the z-score in [4] (setting [13]), in assay [4] (setting [14]) and in assay [4] (setting [15]) were 0.808, 0.404 and -1.03, respectively. Also, in assay [6], the fluorescence slope is -0.492 (inactive). In assay [7], the NADPH fluorescence slope is -0.000201 (active). In [8], the slope is 0.00527 (inactive). The result in [9] was inactive.
`NC(N)=NS(=O)(=O)c1ccc(N)cc1`: the cell count in assay [1] was determined as 630. In addition, the inhibition in assay [1] is 0.4% (inactive); in assay [3], -107% (inactive); in assay [5], 14.6% (inactive); in [10], -2.06% (inactive); in assay [11] it was 18.4% (inactive); in assay [12] it was 34.4% (inactive). The inhibition of aggregation in assay [2] was 9.4% (inactive). In addition, the figures for the nuclei count in assay [2] and in assay [3] were 99.7% and 136%, respectively. The z-score was 0.695 in [4] (setting [13]), -0.407 in [4] (setting [14]) and -0.348 in [4] (setting [15]). For the same compound, the fluorescence slope in [6] was -0.497 (inactive). Besides, the NADPH fluorescence slope in assay [7] was -7.4e-05 (inactive). For the same compound, in [8], the slope was 0.00546 (inactive). Besides, the result in assay [9] was inactive.
Turning to `CN1CCCN(C(c2ccccc2)c2ccc(Cl)cc2)CC1` (stereo not given), the cell count in [1] worked out at 564. Besides, the inhibition is 5.7% (inactive) in [1]; -6.3% (inactive) in [3]; -5.24% (inactive) in [5]; 43% (inactive) in assay [10]; -26.9% (inactive) in assay [11]; 68.6% (active) in [12]. In addition, in assay [2], the inhibition of aggregation is -11.5% (inactive). For the same compound, the nuclei count in assay [2] was determined as 103%; in assay [3] it was 120%. Moreover, the values for the z-score in assay [4] (setting [13]), in assay [4] (setting [14]) and in assay [4] (setting [15]) were 0.561, -0.226 and 0.2, respectively. Besides, the fluorescence slope in assay [6] was -0.519 (inactive). The NADPH fluorescence slope in assay [7] was -1.7e-06 (inactive). The slope in assay [8] was 0.00369 (inactive). Also, in assay [9], the compound was classed as inactive.
For the compound `CCOC(=O)C1=C(C)N=C2SC(C)C(=O)N2C1c1cccc(F)c1` (stereo not given), the cell count in assay [1] was found to be 400. Besides, the inhibition is -2.2% (inactive) in assay [1]; -10.3% (inactive) in assay [3]; 5.42% (inactive) in assay [5]; -0.443% (inactive) in assay [10]; 25.4% (inactive) in assay [11]; 20.1% (inactive) in [12]. Further, in assay [2], the inhibition of aggregation is 9.9% (inactive). The values for the nuclei count in [2] and in assay [3] were 102% and 139%, respectively. The z-score in [4] (setting [13]) was -0.692; in assay [4] (setting [14]) it was 0.668; in assay [4] (setting [15]) it was 0.0738. Further, the fluorescence slope in assay [6] is -0.448 (inactive). Besides, the NADPH fluorescence slope in assay [7] was -0.000135 (inactive). Moreover, the slope in assay [8] is 0.00424 (inactive). In addition, in assay [9], the call was inactive.
`N#Cc1c(N)n(CCOC(=O)c2cccc(Br)c2)c2nc3ccccc3nc12`: the cell count in [1] came out at 592. For the same compound, the inhibition was 0.6% (inactive) in [1]; -20.6% (inactive) in assay [3]; -1.12% (inactive) in assay [5]; 15.2% (inactive) in [10]; 16.3% (inactive) in [11]; 30.6% (inactive) in assay [12]. Moreover, the inhibition of aggregation in [2] is -46.7% (inactive). For the same compound, the nuclei count was 75.5% in assay [2] and 108% in assay [3]. Moreover, the z-score in [4] (setting [13]) was 1.33; in assay [4] (setting [14]), -2.21; in assay [4] (setting [15]), -0.755. For the same compound, in assay [6], the fluorescence slope was -0.434 (inactive). For the same compound, the NADPH fluorescence slope in assay [7] was -0.000171 (inactive). For the same compound, the slope in assay [8] is 0.00581 (inactive). In assay [9], the outcome was inactive.
